Data: PubChem BioAssay
Calls of active or inactive are those of the source.

How the values were obtained:
[1] = tested on: Plasmodium falciparum Sir2 (PF13_0152, Sir2A); assay: Plasmodium falciparum Sir2A binding compounds – biochemical, small-molecule microarray, 635 nm fluorescence, primary screen (AID 1098); settings: fluorescence 635 nm, higher = more signal;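 note: score merges spot fluorescence intensity with its signal-to-noise ratio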
[2] = probe aDKK1 binding to arrayed compounds – biochemical, biotinylated probe, 635/667 nm fluorescence, primary screen (AID 1099); settings: small-molecule microarray, higher = more signal;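 note: score merges 667nm spot fluorescence with signal to noise across triplicate slides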
[3] = probe aCHRDL2 binding to arrayed compounds – biochemical, biotinylated probe, 635/667 nm fluorescence, primary screen (AID 1100); settings: small-molecule microarray, higher = more signal
[4] = change in splice reporter luminescence, either direction, cell-based, HEK293, spliceosome inhibition project, primary screen (AID 1101); settings: HEK293 splicing luciferase reporter, 24 h, higher = more signal, called active from +8 up or from −8 down;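 note: HEK293 cells carrying a splicing-competent luciferase reporter gene; test concentration not given here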
[5] = molecular target: Fibroblast growth factor 10 (Homo sapiens) (UniProt O15520); assay: compounds binding fibroblast growth factor 10 – biochemical, small-molecule microarray, 635 nm fluorescence, primary screen (AID 1102); settings: FGF10 binding, fluorescence 635 nm, higher = more signal
[6] = tested on: glycogen synthase kinase-3 (GSK3A per assay name; protocol says GSK3B); assay: compounds binding glycogen synthase kinase-3 – biochemical, small-molecule microarray, 635 nm fluorescence, GSK3A, primary screen (AID 1103); settings: fluorescence 635 nm, higher = more signal; note: the record names both GSK3A and GSK3B
[7] = molecular target: Epidermal growth factor receptor (Homo sapiens) (UniProt P00533); assay: compounds binding epidermal growth factor receptor – biochemical, small-molecule microarray, 635 nm fluorescence, primary screen (AID 1104); settings: EGFR binding, higher = more signal;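 note: score merges 667 nm emission intensity with spot signal to noise over triplicate slides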
[8] = molecular target: Follistatin-related protein 3 (Homo sapiens) (UniProt O95633); assay: compounds binding follistatin-related protein 3 – biochemical, small-molecule microarray, 635 nm fluorescence, primary screen (AID 1105); settings: FSTL3 binding, higher = more signal;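 note: score merges emission near 667 nm and signal to noise per printed spot across three slides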
[9] = molecular target: Dickkopf-related protein 1 (Homo sapiens) (UniProt O94907); assay: small molecules binding DKK1 protein – biochemical, small-molecule microarray, 635 nm fluorescence scan, primary screen (AID 1106); settings: higher = more signal;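 note: score merges emission near 667 nm with signal to noise over three replicate slides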
[10] = tested on: Inhibin beta A chain (activin A); assay: small molecules binding activin A – biochemical, small-molecule microarray, 635 nm fluorescence scan, primary screen (AID 1107); settings: INHBA, higher = more signal;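 note: mouse activin A protein probed at 4.33 µg/mL on printed slides; score merges bound-protein fluorescence near 667 nm with spot signal-to-noise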
[11] = tested on: Human papillomavirus type 1a protein E7 (residues 44-93); assay: small molecules binding HPV E7 44-93 – biochemical, small-molecule microarray, residues 44-93, 635 nm fluorescence, primary screen (AID 1108); settings: fluorescence 635 nm, higher = more signal;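 note: E7 fragment applied at 1 µg/mL in TBST for 1 h at 4 C; score combines spot fluorescence with its signal to noise ratio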
[12] = hepatitis C replication reporter changes, two-sided – Huh7 cells, luciferase reporter, HCV replication inhibitor project, primary screen (AID 1109); settings: Huh7 HCV replicon luciferase reporter, 48 h; higher = more signal;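 note: huh7 hepatoma cells harbouring a luciferase neomycin HCV replicon reporter; luciferase luminescence as measure of HCV replicon replication; test concentration not given here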
[13] = molecular target: Left-right determination factor 2 (Homo sapiens) (UniProt O00292); assay: small molecules binding LEFTY2 protein – biochemical, small-molecule microarray, 635 nm fluorescence scan, primary screen (AID 1110); settings: higher = more signal
[14] = molecular target: Calmodulin-1 (Homo sapiens) (UniProt P0DP23); assay: small molecules binding calmodulin-1 with EGTA – biochemical, small-molecule microarray, Cy5-labelled CALM1, profiling panel (AID 1111); settings: Cy5-CALM1 binding fluorescence, higher = more signal;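 note: labelled calmodulin applied in Tris saline Tween buffer holding calcium plus EGTA and DTT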
[15] = molecular target: Calmodulin-1 (Homo sapiens) (UniProt P0DP23); assay: small molecules binding Ca-loaded calmodulin-1 – biochemical, small-molecule microarray, Cy5-labelled CALM1, plus calcium, artefact control for SMM control-protein annotation, profiling panel (AID 1112); settings: Cy5-CALM1 binding fluorescence, higher = more signal;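 note: score merges spot fluorescence with signal to noise from triplicate slides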
[16] = probe aWnt5a binding to arrayed compounds – biochemical, biotinylated probe, 635/667 nm fluorescence, primary screen (AID 1113); settings: small-molecule microarray, higher = more signal;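 note: score merges 667 nm fluorescence intensity with signal-to-noise per printed feature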
[17] = probe aShh binding to arrayed compounds – biochemical, biotinylated probe, 635/667 nm fluorescence, primary screen (AID 1114); settings: small-molecule microarray, higher = more signal;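 note: probe is biotin-labelled aShh protein from a stem cell growth factor screen; measures binding of labelled protein to compounds printed on the slide; score merges feature fluorescence at 667 nm with signal-to-noise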
[18] = probe aNog binding to arrayed compounds – biochemical, biotinylated probe, 635/667 nm fluorescence, primary screen (AID 1115); settings: small-molecule microarray, higher = more signal;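 note: probe is biotinylated aNog protein used at 0.15 µg/mL for 1 h at 4 C; z-score combines 667 nm fluorescence of each spot with its signal to noise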
[19] = molecular target: Torsin-1A-interacting protein 1 (Homo sapiens) (UniProt Q5JTV8); assay: compound microarray binding of lysate hLAP1 – cell lysate, small-molecule microarray, COS7 lysate, 635/667 nm fluorescence, primary screen (AID 1116); settings: 635 nm fluorescence, higher = more signal
[20] = molecular target: Alpha-bungarotoxin (Bungarus multicinctus) (UniProt P60615); assay: compounds binding labelled alpha-BTX control protein – biochemical, small-molecule microarray, Alexa647 label, 635/667 nm fluorescence, artefact control for SMM control protein annotation, profiling panel (AID 1117); settings: alpha-BTX-A647 binding fluorescence, higher = more signal
Sequence of Alpha-bungarotoxin (Bungarus multicinctus) (P60615 whole entry, looked up): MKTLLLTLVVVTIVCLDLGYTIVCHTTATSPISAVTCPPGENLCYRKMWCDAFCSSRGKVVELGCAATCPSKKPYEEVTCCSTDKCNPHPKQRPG

Sequence of Torsin-1A-interacting protein 1 (Homo sapiens) (Q5JTV8 whole entry, looked up): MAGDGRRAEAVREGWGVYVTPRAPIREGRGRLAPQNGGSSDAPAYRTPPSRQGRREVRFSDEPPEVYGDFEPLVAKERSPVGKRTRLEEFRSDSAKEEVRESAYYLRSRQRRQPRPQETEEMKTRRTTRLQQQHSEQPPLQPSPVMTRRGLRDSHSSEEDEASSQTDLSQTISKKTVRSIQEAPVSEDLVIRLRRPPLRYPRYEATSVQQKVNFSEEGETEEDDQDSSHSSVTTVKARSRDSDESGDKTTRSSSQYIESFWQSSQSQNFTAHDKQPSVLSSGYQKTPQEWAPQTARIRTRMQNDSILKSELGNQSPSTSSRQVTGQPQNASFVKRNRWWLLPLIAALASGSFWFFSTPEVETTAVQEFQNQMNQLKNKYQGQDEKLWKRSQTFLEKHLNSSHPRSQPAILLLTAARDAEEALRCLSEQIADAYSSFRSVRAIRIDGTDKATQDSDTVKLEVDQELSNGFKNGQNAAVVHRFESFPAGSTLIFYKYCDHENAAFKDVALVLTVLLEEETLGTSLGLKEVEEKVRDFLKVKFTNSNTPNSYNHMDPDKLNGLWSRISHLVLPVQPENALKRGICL
Sequence of Dickkopf-related protein 1 (Homo sapiens) (O94907 whole entry, looked up): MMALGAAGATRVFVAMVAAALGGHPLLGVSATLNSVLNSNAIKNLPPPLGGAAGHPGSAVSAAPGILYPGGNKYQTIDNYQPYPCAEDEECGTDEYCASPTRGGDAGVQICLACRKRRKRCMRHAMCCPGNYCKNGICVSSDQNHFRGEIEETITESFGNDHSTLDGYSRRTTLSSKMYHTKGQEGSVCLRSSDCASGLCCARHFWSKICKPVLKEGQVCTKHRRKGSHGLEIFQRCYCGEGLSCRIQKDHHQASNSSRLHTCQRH
Sequence of Fibroblast growth factor 10 (Homo sapiens) (O15520 whole entry, looked up): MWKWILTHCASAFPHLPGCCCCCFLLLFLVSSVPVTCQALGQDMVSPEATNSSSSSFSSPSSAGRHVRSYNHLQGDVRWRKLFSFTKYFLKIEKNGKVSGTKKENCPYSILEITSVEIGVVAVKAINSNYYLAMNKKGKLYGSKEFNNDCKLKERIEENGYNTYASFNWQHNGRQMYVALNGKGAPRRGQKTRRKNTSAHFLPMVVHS
Sequence of Left-right determination factor 2 (Homo sapiens) (O00292 whole entry, looked up): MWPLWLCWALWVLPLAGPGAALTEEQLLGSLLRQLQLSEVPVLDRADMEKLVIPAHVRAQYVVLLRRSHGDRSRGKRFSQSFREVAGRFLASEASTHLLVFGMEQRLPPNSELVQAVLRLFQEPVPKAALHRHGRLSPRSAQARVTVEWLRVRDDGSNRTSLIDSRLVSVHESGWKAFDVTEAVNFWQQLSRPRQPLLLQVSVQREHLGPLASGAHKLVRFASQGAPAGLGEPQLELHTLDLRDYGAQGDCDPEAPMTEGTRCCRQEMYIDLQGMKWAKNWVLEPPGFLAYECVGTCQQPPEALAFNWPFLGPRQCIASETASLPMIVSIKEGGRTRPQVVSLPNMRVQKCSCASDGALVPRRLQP
Sequence of Follistatin-related protein 3 (Homo sapiens) (O95633 whole entry, looked up): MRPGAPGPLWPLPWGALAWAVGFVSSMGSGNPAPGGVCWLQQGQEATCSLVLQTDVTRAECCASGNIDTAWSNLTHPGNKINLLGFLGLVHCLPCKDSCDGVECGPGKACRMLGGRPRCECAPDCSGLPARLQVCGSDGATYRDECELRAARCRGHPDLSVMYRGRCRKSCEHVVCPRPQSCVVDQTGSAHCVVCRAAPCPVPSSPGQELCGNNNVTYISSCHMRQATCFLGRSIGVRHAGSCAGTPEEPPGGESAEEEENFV
Sequence of Epidermal growth factor receptor (Homo sapiens) (P00533 whole entry, looked up): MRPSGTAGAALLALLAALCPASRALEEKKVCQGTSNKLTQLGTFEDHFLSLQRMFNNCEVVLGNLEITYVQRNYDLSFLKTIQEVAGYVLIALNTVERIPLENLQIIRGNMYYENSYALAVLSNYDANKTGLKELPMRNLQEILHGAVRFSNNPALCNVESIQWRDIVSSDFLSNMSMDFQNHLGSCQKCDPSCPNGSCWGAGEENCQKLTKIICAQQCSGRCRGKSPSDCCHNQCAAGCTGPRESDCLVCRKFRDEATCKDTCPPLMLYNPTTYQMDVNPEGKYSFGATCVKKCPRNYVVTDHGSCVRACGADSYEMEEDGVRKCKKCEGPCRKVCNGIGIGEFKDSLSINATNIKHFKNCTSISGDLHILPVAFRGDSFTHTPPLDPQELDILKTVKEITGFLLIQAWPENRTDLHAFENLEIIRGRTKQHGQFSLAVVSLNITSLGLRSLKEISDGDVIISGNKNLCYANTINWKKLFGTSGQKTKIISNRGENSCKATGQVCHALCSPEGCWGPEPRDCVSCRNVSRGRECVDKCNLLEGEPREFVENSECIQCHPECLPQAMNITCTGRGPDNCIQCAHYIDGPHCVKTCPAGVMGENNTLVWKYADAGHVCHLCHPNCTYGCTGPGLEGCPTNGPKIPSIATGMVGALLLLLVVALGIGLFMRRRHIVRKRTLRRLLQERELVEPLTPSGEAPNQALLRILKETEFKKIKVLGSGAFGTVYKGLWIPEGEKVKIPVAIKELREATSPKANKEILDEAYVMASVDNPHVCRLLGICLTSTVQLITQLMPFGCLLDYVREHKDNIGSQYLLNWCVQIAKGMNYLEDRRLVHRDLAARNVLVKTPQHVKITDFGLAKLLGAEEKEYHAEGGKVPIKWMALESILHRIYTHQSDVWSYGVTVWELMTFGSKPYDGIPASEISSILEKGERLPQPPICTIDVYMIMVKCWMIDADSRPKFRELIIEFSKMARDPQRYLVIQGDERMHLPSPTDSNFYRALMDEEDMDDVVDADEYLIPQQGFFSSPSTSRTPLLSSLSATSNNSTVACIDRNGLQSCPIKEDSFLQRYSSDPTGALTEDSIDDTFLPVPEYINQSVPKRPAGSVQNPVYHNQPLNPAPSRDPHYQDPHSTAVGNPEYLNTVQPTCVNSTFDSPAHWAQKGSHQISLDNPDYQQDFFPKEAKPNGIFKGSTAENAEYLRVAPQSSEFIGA

CCCNC(=O)[C@@]1(C)c2ccccc2C(=O)N(Cc2ccc(OC(F)(F)F)cc2)[C@H]1c1ccc(CO)cc1
composite z-score [1]: 1.57
composite z-score [2]: 0.0743
composite z-score [3]: 0.666
z-score [4]: -0.129 (inactive)
composite z-score [5]: 0.0672
composite z-score [6]: 0.0816
composite z-score [7]: -1.02
composite z-score [8]: -0.401
composite z-score [9]: -0.977
composite z-score [10]: 0.427
composite z-score [11]: -0.481
z-score [12]: -0.16
composite z-score [13]: -0.808
composite z-score [14]: 0.149
composite z-score [15]: -0.124
composite z-score [16]: -0.0685
composite z-score [17]: -0.222
composite z-score [18]: 0.597
composite z-score [19]: 1.28
composite z-score [20]: 0.0855

COCCOC(=O)N1C(=O)[C@@]2(c3ccccc31)[C@H](c1ccc(O)cc1)N1[C@H](c3ccccc3)[C@H](c3ccccc3)OC(=O)[C@H]1[C@@H]2C(N)=O
composite z-score [1]: 0.394
composite z-score [2]: -0.374
composite z-score [3]: 0.679
z-score [4]: 0.435 (inactive)
composite z-score [5]: -0.422
composite z-score [6]: -1.11
composite z-score [7]: -0.608
composite z-score [8]: -0.821
composite z-score [9]: -1.17
composite z-score [10]: -0.249
composite z-score [11]: -1.11
z-score [12]: -0.823
composite z-score [13]: -0.827
composite z-score [14]: -0.284
composite z-score [15]: -0.0872
composite z-score [16]: -0.0256
composite z-score [17]: 0.0899
composite z-score [18]: -0.346
composite z-score [19]: -0.571
composite z-score [20]: -0.448

COC(=O)C(CC#Cc1ccc2c(c1)[C@]1(C(=O)N2)[C@H](C(=O)N2CCCCCCC2)[C@H]2C(=O)O[C@H](c3ccccc3)[C@H](c3ccccc3)N2[C@@H]1c1ccccc1OCCO)C(=O)OC
composite z-score [1]: 2.14
composite z-score [2]: 3.1
composite z-score [3]: 1.75
z-score [4]: 0.13 (inactive)
composite z-score [5]: 1.47
composite z-score [6]: 1.47
composite z-score [7]: 1.96
composite z-score [8]: 1.73
composite z-score [9]: 2.58
composite z-score [10]: 1.79
composite z-score [11]: 1.6
z-score [12]: -1.88
composite z-score [13]: 1.8
composite z-score [14]: 3.11
composite z-score [15]: 1.85
composite z-score [16]: 1.59
composite z-score [17]: 3.17
composite z-score [18]: 3.79
composite z-score [19]: 6.01
composite z-score [20]: 4.45

C=C(C(=O)CC[C@@H](OC(=O)c1cccnc1)c1ccc(CO)o1)C(C)C
composite z-score [1]: 0.392
composite z-score [2]: -0.174
composite z-score [3]: -0.36
z-score [4]: 1.38 (inactive)
composite z-score [5]: 1.16
composite z-score [6]: 0.803
composite z-score [7]: 0.152
composite z-score [8]: 0.933
composite z-score [9]: 0.479
composite z-score [10]: 1.04
composite z-score [11]: 1.03
z-score [12]: -1.24
composite z-score [13]: 0.46
composite z-score [14]: -0.478
composite z-score [15]: -0.835
composite z-score [16]: -0.139
composite z-score [17]: -0.0701
composite z-score [18]: 0.337
composite z-score [19]: 1.35
composite z-score [20]: 0.346

C=C(CCCC)C(=O)CC[C@@H](OC(=O)c1ccccc1-c1ccccc1C(=O)O)c1ccc(CO)o1
composite z-score [1]: 0.628
composite z-score [2]: -0.0075
composite z-score [3]: -0.301
z-score [4]: 0.716 (inactive)
composite z-score [5]: 1.22
composite z-score [6]: 1.1
composite z-score [7]: -0.183
composite z-score [8]: 0.818
composite z-score [9]: 1.03
composite z-score [10]: 1.01
composite z-score [11]: 0.776
z-score [12]: -0.705
composite z-score [13]: 0.584
composite z-score [14]: -0.213
composite z-score [15]: -0.483
composite z-score [16]: -0.0478
composite z-score [17]: 0.108
composite z-score [18]: -0.266
composite z-score [19]: 1.23
composite z-score [20]: -0.146

Cc1ccc(S[C@]2(C(=O)NCC(F)(F)F)CC(=O)N(C3Cc4ccccc4C3)[C@@H]2c2ccc(CO)cc2I)cc1
composite z-score [1]: 1.08
composite z-score [2]: 0.599
composite z-score [3]: 1.19
z-score [4]: -0.426 (inactive)
composite z-score [5]: -1.02
composite z-score [6]: -1.3
composite z-score [7]: -1.51
composite z-score [8]: -1
composite z-score [9]: -2.11
composite z-score [10]: 0.554
composite z-score [11]: -0.263
z-score [12]: -1.55
composite z-score [13]: -1.56
composite z-score [14]: -0.0026
composite z-score [15]: 0.994
composite z-score [16]: -0.184
composite z-score [17]: -0.197
composite z-score [18]: 2.14
composite z-score [19]: 0.265
composite z-score [20]: 0.918

CCOC(=O)C1=CC[C@@H](c2ccccc2)N(S(=O)(=O)c2ccc(C)cc2)[C@H]1c1ccc(C#N)cc1
composite z-score [1]: 0.802
composite z-score [2]: 1.17
composite z-score [3]: 1.18
z-score [4]: -0.29 (inactive)
composite z-score [5]: 0.278
composite z-score [6]: 1.29
composite z-score [7]: -0.18
composite z-score [8]: 0.272
composite z-score [9]: -0.972
composite z-score [10]: 0.676
composite z-score [11]: 1.2
z-score [12]: -2.11
composite z-score [13]: -0.266
composite z-score [14]: 1.95
composite z-score [15]: 1
composite z-score [16]: -0.0236
composite z-score [17]: 0.385
composite z-score [18]: 0.621
composite z-score [19]: 1.48
composite z-score [20]: 1.84

COCCOC(=O)N1C(=O)[C@@]2(c3cc(C#Cc4ccc(OC)cc4)ccc31)[C@H](c1ccc(O)cc1)N1[C@H](c3ccccc3)[C@H](c3ccccc3)OC(=O)[C@H]1[C@@H]2C(=O)N1CCN(c2ncccn2)CC1
composite z-score [1]: 0.408
composite z-score [2]: -0.544
composite z-score [3]: 0.245
z-score [4]: 0.477 (inactive)
composite z-score [5]: 0.735
composite z-score [6]: -0.0597
composite z-score [7]: 0.375
composite z-score [8]: 0.85
composite z-score [9]: 0.355
composite z-score [10]: 0.349
composite z-score [11]: 1.37
z-score [12]: -1.05
composite z-score [13]: 0.224
composite z-score [14]: 0.966
composite z-score [15]: 0.361
composite z-score [16]: -0.0846
composite z-score [17]: -0.441
composite z-score [18]: -0.124
composite z-score [19]: 0.596
composite z-score [20]: 0.829

C=CC[C@]1(C(=O)O)N=C(c2ccc(OCCCO)cc2)O[C@H]1c1ccccc1CN=[N+]=[N-]
composite z-score [1]: 1.74
composite z-score [2]: 0.177
composite z-score [3]: 0.559
z-score [4]: -0.611 (inactive)
composite z-score [5]: -0.222
composite z-score [6]: -0.341
composite z-score [7]: -0.0348
composite z-score [8]: 0.0521
composite z-score [9]: -0.128
composite z-score [10]: 1.35
composite z-score [11]: -0.907
z-score [12]: -0.439
composite z-score [13]: -0.46
composite z-score [14]: 0.371
composite z-score [15]: 0.939
composite z-score [16]: -0.0977
composite z-score [17]: -0.0209
composite z-score [18]: -0.0554
composite z-score [19]: 0.371
composite z-score [20]: -0.445

O=C1OCC=C[C@H]2OC34C=CCN(Cc5ccccc5)C(=O)[C@H]3N(CCCO)C(=O)[C@@H]4[C@@H]12 (stereo not given in full)
composite z-score [1]: 0.995
composite z-score [2]: 1.16
composite z-score [3]: 0.907
z-score [4]: -0.589 (inactive)
composite z-score [5]: 0.0676
composite z-score [6]: 0.301
composite z-score [7]: -0.692
composite z-score [8]: 0.37
composite z-score [9]: -0.896
composite z-score [10]: 1.22
composite z-score [11]: 1.22
z-score [12]: -0.789
composite z-score [13]: -0.406
composite z-score [14]: 1.19
composite z-score [15]: 0.918
composite z-score [16]: 0.0474
composite z-score [17]: 0.63
composite z-score [18]: 0.134
composite z-score [19]: 0.627
composite z-score [20]: -0.162

C=CCN1C(=O)[C@]2(COC(c3ccc(OCCCO)cc3)=N2)Cc2ccccc21
composite z-score [1]: 1.31
composite z-score [2]: 0.16
composite z-score [3]: 0.946
z-score [4]: -0.556 (inactive)
composite z-score [5]: 0.261
composite z-score [6]: 0.678
composite z-score [7]: 0.145
composite z-score [8]: 0.232
composite z-score [9]: -0.169
composite z-score [10]: 1.13
composite z-score [11]: 1.17
z-score [12]: -0.347
composite z-score [13]: -0.352
composite z-score [14]: -0.0567
composite z-score [15]: 0.0613
composite z-score [16]: 0.227
composite z-score [17]: 0.0253
composite z-score [18]: 0.795
composite z-score [19]: 2.59
composite z-score [20]: 1.48
